Results taken from PubChem BioAssay (Tox21).
Inconclusive results are not listed. Active and inactive are the calls of the source. Unless noted, calls come from the whole dose curve; as a rule, active = well fitted curve in the direction sought with a large enough effect in the repeat runs; inconclusive = weak or mixed curves; inactive = no such curve, though single readings can be large; an effect the other way counts as inactive or inconclusive.

Assays:
[1] = qHTS RealTime-Glo MT Cell Viability Assay in HepG2 cells - 32 hour (AID 1224877); note: nearly all actives have a fitted effect of over 55% in size
How it was run: (§1)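 Compound treatment began 5 h after plating HepG2 cells (600/well) with NanoLuc luciferase and prosubstrate. Plates stayed at 37 C for 40 h; luminescence was captured at six time points, 0 h through 40 h.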

[2] = A CellTox Green Cytotoxicity Assay to monitor cytotoxicity in HepG2 cells - 24 hour (AID 1224878); note: nearly all actives have a fitted effect of over 45% in size
How it was run: (§2)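 Using 1536-well format, dye-containing HepG2 suspension was seeded, allowed 5 h at 37 C/5% CO2, dosed by pintool with compounds, positive and negative controls, and imaged for fluorescence across 40 h.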

[3] = A CellTox Green Cytotoxicity Assay to monitor cytotoxicity in HepG2 cells - 40 hour (AID 1224879); note: nearly all actives have a fitted effect of over 40% in size
How it was run: as §2

[4] = qHTS RealTime-Glo MT Cell Viability Assay in HEK293 cells - 0 hour (AID 1224880); note: top concentration of the series differs between compounds; nearly all actives have a fitted effect of over 45% in size
How it was run: (§3)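 Viable HEK293 cells reduce a cell-permeant prosubstrate; the product diffuses out and is consumed by NanoLuc in the medium to give light. Compounds went in after a 5 h incubation and plates were read over the treatment course.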

[5] = A CellTox Green Cytotoxicity Assay to monitor cytotoxicity in HEK293 cells - 32 hour (AID 1224881); note: nearly all actives have a fitted effect of over 40% in size
How it was run: (§4)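 Fluorescence intensity, read at 0, 8, 16, 24, 32 and 40 h of compound treatment, reflected dye binding to DNA of dead HEK293 cells; compounds (23 nL, DMSO) were added 5 h after plating cells with reagent.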

[6] = A CellTox Green Cytotoxicity Assay to monitor cytotoxicity in HepG2 cells - 0 hour (AID 1224882); note: nearly all actives have a fitted effect of over 35% in size
How it was run: as §2

[7] = A CellTox Green Cytotoxicity Assay to monitor cytotoxicity in HepG2 cells - 32 hour (AID 1224883); note: nearly all actives have a fitted effect of over 50% in size
How it was run: as §2

[8] = A CellTox Green Cytotoxicity Assay to monitor cytotoxicity in HEK293 cells - 8 hour (AID 1224884); note: nearly all actives have a fitted effect of over 35% in size
How it was run: as §4

[9] = qHTS RealTime-Glo MT Cell Viability Assay in HepG2 cells - 16 hour (AID 1224885); note: nearly all actives have a fitted effect of over 50% in size
How it was run: as §1

[10] = qHTS RealTime-Glo MT Cell Viability Assay in HEK293 cells - 24 hour (AID 1224886); note: top concentration of the series differs between compounds; nearly all actives have a fitted effect of over 50% in size
How it was run: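 Quantitative high-throughput screen of the Tox21 10K library in HEK293: cells and RealTime-Glo reagents plated together, compound added at 5 h, luminescence monitored through 40 h at 37 C.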

[11] = qHTS RealTime-Glo MT Cell Viability Assay in HEK293 cells - 8 hour (AID 1224887); note: top concentration of the series differs between compounds; nearly all actives have a fitted effect of over 50% in size
How it was run: as §3

[12] = A CellTox Green Cytotoxicity Assay to monitor cytotoxicity in HEK293 cells - 16 hour (AID 1224888); note: nearly all actives have a fitted effect of over 35% in size
How it was run: as §4

[13] = qHTS RealTime-Glo MT Cell Viability Assay in HepG2 cells - 0 hour (AID 1224889); note: nearly all actives have a fitted effect of over 50% in size
How it was run: as §1

[14] = A CellTox Green Cytotoxicity Assay to monitor cytotoxicity in HepG2 cells - 8 hour (AID 1224890); note: nearly all actives have a fitted effect of over 45% in size
How it was run: as §2

[15] = qHTS assay to identify small molecule antagonists of the estrogen receptor alpha (ER-alpha) signaling pathway using the BG1 cell line in the presence of 0.1 nM 17-beta-estradiol - cell viability counter screen (AID 1259241); note: nearly all actives have a fitted effect of over 40% in size
How it was run: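 Estradiol-stimulated (0.1 nM) VM7Luc4E2 cells exposed to compounds 22 hr; viability measured by fluorescence of cleaved CellTiter-Fluor substrate after 30 min.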

[16] = qHTS assay to identify small molecule antagonists of the androgen receptor (AR) signaling pathway using the MDA cell line in the presence of 0.5 nM R1881 - cell viability counter screen (AID 1259242); note: nearly all actives have a fitted effect of over 45% in size
How it was run: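 Viability of MDA-kb2 cells was multiplexed with the luciferase AR readout; after 16 hr with compounds and R1881 at 0.5 nM final, CellTiter-Fluor fluorescence was recorded.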

[17] = molecular target: Androgen receptor (Homo sapiens) (UniProt P10275); test: qHTS assay to identify small molecule antagonists of the androgen receptor (AR) signaling pathway using the MDA cell line in the presence of 0.5 nM R1881 (AID 1259243); note: nearly all actives have a fitted effect of over 50% in size
How it was run: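 Reporter cells cultured without CO2 receive test chemicals, then 0.5 nM R1881 final; after 16 hr at 37C, ONE-Glo is added and light output recorded.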

[18] = molecular target: Estrogen receptor (Homo sapiens) (UniProt P03372); test: qHTS assay to identify small molecule antagonists of the estrogen receptor alpha (ER-alpha) signaling pathway using the BG1 cell line in the presence of 0.1 nM 17-beta-estradiol (AID 1259244); note: nearly all actives have a fitted effect of over 50% in size
How it was run: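 Estradiol at 0.1 nM (final) stimulates the endogenous ER-alpha of VM7Luc4E2 cells carrying an ERE-driven luciferase; compounds are co-incubated 22 h at 37C and luciferase output quantified by luminescence.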

[19] = qHTS assay to identify small molecule HDAC inhibitors (AID 1259364)
How it was run: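 Read-out: luminescence of HDAC-Glo I/II reagent, 30 min RT, reflecting class I/II deacetylase activity in whole HCT-116 cells pre-exposed 2 h to DMSO-dissolved compounds.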

[20] = qHTS assay to identify small molecule phospholipidosis (PLD) inducers (AID 1259344; active = well fitted curve in the direction sought with a large enough effect; an effect the other way counts as inactive or inconclusive)
How it was run: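 Fluorescent phospholipid staining (LipidTOX Red) measured by automated microscopy in fixed HepG2 cells after 24 h treatment; nuclei counterstained with Hoechst 33342; amiodarone as reference inducer.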
% is set by controls: 0 for no effect and ±100 for the full control effect.

Chain of Androgen receptor (Homo sapiens) (P10275 whole entry, looked up): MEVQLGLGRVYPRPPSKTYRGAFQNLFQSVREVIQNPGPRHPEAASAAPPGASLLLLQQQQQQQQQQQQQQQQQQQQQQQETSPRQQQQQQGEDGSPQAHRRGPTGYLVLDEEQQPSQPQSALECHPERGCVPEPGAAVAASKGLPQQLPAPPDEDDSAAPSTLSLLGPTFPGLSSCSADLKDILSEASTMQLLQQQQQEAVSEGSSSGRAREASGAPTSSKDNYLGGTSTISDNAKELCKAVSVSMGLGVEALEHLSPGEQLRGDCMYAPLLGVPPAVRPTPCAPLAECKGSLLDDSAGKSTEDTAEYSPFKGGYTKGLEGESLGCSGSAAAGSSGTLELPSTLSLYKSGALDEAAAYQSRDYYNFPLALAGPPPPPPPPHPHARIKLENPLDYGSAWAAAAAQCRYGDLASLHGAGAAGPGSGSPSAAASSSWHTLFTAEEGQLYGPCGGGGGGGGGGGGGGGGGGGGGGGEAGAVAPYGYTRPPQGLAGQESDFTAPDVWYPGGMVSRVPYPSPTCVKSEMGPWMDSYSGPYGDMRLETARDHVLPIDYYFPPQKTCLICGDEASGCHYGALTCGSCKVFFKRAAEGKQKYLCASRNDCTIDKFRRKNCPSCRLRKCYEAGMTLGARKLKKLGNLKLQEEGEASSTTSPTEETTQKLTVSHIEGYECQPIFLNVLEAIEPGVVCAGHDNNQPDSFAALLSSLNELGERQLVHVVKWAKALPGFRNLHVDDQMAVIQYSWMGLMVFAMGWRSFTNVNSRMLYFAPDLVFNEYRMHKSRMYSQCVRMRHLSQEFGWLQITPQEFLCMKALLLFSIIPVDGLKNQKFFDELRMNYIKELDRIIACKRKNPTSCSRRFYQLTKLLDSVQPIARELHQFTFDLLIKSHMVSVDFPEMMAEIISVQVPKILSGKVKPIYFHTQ
Chain of Estrogen receptor (Homo sapiens) (P03372 whole entry, looked up): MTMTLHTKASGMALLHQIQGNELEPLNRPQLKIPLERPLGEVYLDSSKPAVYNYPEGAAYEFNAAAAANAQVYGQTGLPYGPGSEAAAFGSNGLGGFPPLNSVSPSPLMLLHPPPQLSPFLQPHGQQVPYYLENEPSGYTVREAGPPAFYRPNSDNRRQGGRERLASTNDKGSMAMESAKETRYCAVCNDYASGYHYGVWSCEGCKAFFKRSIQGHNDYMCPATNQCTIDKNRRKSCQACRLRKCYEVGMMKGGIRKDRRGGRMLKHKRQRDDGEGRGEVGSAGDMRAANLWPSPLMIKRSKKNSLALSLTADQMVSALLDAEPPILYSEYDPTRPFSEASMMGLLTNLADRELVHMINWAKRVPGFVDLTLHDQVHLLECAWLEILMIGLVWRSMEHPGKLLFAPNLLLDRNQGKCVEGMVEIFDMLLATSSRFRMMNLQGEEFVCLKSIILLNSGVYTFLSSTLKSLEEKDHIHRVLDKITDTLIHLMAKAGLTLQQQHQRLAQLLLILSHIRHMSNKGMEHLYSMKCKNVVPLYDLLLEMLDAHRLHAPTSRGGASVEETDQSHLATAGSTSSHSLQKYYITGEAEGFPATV

FC(F)(F)c1ccc(Cl)c(Cl)c1
inactive: outcome [1] | Potency [2] | Potency [3] | Potency [4] | Potency [5] | outcome [6] | Potency [7] | outcome [8] | outcome [9] | Potency [10] | Potency [11] | outcome [12] | Potency [13] | Potency [14] | Potency [15] | outcome [16] | Potency [17] | Potency [18] | Potency [19]

Cc1cnc(C(=O)NCCc2ccc(S(=O)(=O)NC(=O)NC3CCCCC3)cc2)cn1
inactive: outcome [1] | Potency [2] | Potency [3] | Potency [4] | Potency [5] | outcome [6] | Potency [7] | outcome [8] | outcome [9] | Potency [10] | Potency [11] | outcome [12] | Potency [13] | Potency [14] | Potency [15] | outcome [16] | Potency [18] | outcome [20]

C[Si](O[Si](C)(C)C)O[Si](C)(C)C
inactive: outcome [1] | Potency [2] | Potency [3] | Potency [4] | Potency [5] | outcome [6] | Potency [7] | outcome [8] | outcome [9] | Potency [10] | Potency [11] | outcome [12] | Potency [13] | Potency [14] | Potency [15] | outcome [16] | Potency [17] | Potency [19]

OCC(CO)(CBr)CBr
inactive: outcome [1] | Potency [2] | Potency [3] | Potency [4] | Potency [5] | outcome [6] | Potency [7] | outcome [8] | outcome [9] | Potency [10] | Potency [11] | outcome [12] | Potency [13] | Potency [14] | Potency [15] | outcome [16]

CCOC(=O)NNc1nncc2ccccc12
inactive: outcome [1] | Potency [2] | Potency [3] | Potency [4] | Potency [5] | outcome [6] | Potency [7] | outcome [8] | outcome [9] | Potency [10] | Potency [11] | outcome [12] | Potency [13] | Potency [14] | Potency [15] | outcome [16] | Potency [18] | PLD induction [20] -1.23% [at 7.66 µM]

OCc1cccnc1
inactive: outcome [1] | Potency [2] | Potency [3] | Potency [4] | Potency [5] | outcome [6] | Potency [7] | outcome [8] | outcome [9] | Potency [10] | Potency [11] | outcome [12] | Potency [13] | Potency [14] | Potency [15] | outcome [16] | Potency [18] | outcome [20]

O=S(=O)(O)c1ccc2ccccc2c1
inactive: outcome [1] | Potency [2] | Potency [3] | Potency [4] | Potency [5] | outcome [6] | Potency [7] | outcome [8] | outcome [9] | Potency [10] | Potency [11] | outcome [12] | Potency [13] | Potency [14] | Potency [15] | outcome [16] | Potency [18]

CC(c1cc2ccccc2s1)N(O)C(N)=O (stereo unspecified)
inactive: outcome [1] | Potency [2] | Potency [3] | Potency [4] | Potency [5] | outcome [6] | Potency [7] | outcome [8] | outcome [9] | Potency [10] | Potency [11] | outcome [12] | Potency [13] | Potency [14] | Potency [15] | outcome [16] | Potency [17] | Potency [18] | outcome [20] | Potency [19]

CCCCCCCCCCCCOCCO
inactive: outcome [1] | Potency [2] | Potency [3] | Potency [4] | Potency [5] | outcome [6] | Potency [7] | outcome [8] | outcome [9] | Potency [10] | Potency [11] | outcome [12] | Potency [13] | Potency [14] | Potency [15] | outcome [16] | Potency [17] | Potency [19]

CCCCC(CC)CO (stereo unspecified)
inactive: outcome [1] | Potency [2] | Potency [3] | Potency [4] | Potency [5] | outcome [6] | Potency [7] | outcome [8] | outcome [9] | Potency [10] | Potency [11] | outcome [12] | Potency [13] | Potency [14] | Potency [15] | outcome [16]

O=C(O)c1cc(C(=O)O)cc(S(=O)(=O)O)c1
inactive: outcome [1] | Potency [2] | Potency [3] | Potency [4] | Potency [5] | outcome [6] | Potency [7] | outcome [8] | outcome [9] | Potency [10] | Potency [11] | outcome [12] | Potency [13] | Potency [14] | Potency [15] | outcome [16]

CC(=O)CC(=O)Nc1ccccc1
inactive: outcome [1] | Potency [2] | Potency [3] | Potency [4] | Potency [5] | outcome [6] | Potency [7] | outcome [8] | outcome [9] | Potency [10] | Potency [11] | outcome [12] | Potency [13] | Potency [14] | Potency [15] | outcome [16]

O=c1[nH]c(=O)n([C@H]2C[C@H](O)[C@@H](CO)O2)cc1Br
inactive: outcome [1] | Potency [2] | Potency [3] | Potency [4] | Potency [5] | outcome [6] | Potency [7] | outcome [8] | outcome [9] | Potency [10] | Potency [11] | outcome [12] | Potency [13] | Potency [14] | Potency [15] | outcome [16] | Potency [18] | outcome [20]

O=C(O)c1ccccc1C(c1ccc(O)cc1)c1ccc(O)cc1
inactive: outcome [1] | Potency [2] | Potency [3] | Potency [4] | Potency [5] | outcome [6] | Potency [7] | outcome [8] | outcome [9] | Potency [10] | Potency [11] | outcome [12] | Potency [13] | Potency [14] | Potency [15] | outcome [16] | Potency [17] | Potency [18] | Potency [19]

Cc1ccc(N(C)C)cc1
inactive: outcome [1] | Potency [2] | Potency [3] | Potency [4] | Potency [5] | outcome [6] | Potency [7] | outcome [8] | outcome [9] | Potency [10] | Potency [11] | outcome [12] | Potency [13] | Potency [14] | Potency [15] | outcome [16] | Potency [17] | Potency [18]

CCCC(C)=O
inactive: outcome [1] | Potency [2] | Potency [3] | Potency [4] | Potency [5] | outcome [6] | Potency [7] | outcome [8] | outcome [9] | Potency [10] | Potency [11] | outcome [12] | Potency [13] | Potency [14] | Potency [15] | outcome [16]
